Key:
Test in all cases: DAPPL (digital affinity profiling via proximity ligation, sequencing); 10 mM Tris-HCl pH 7.5, 50 mM NaCl, 1 mM DTT, 4% glycerol, room temperature, 30 min; GST-TFs on glutathione beads, 16-mer random dsDNA library, 0.1% formaldehyde crosslink after washing; high values mean tight binding
FEV = target: T1, FEV (Homo sapiens, UniProt Q99581 1-238); details: protein: recombinant; tags: N-terminal GST; dsDNA, one strand shown
T1 sequence: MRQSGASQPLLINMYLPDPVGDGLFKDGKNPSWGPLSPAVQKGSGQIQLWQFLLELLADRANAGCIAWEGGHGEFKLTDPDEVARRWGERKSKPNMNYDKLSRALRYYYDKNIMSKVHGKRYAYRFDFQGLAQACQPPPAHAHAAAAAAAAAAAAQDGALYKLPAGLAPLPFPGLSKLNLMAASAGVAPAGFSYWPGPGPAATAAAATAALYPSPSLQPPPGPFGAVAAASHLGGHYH
How it was run: (§1)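 Yeast served to express human transcription factors as GST fusions, which were then captured on glutathione beads and labelled with DNA barcodes. Pooled with a tag-only sample, they were incubated with 200 nmole of a 16-mer random double-stranded DNA library for 30 min at room temperature in Tris/NaCl/DTT/glycerol buffer, washed, crosslinked with 0.1% formaldehyde, ligated by proximity, amplified by PCR and sequenced. Dividing each hexamer's read frequency for a factor by its frequency for the tag-only sample gives the binding signal.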

ETV5 = ETV5 (Homo sapiens, UniProt P41161 1-510); details: protein: recombinant; tags: N-terminal GST; dsDNA, one strand shown
Sequence of ETV5 (P41161 whole entry): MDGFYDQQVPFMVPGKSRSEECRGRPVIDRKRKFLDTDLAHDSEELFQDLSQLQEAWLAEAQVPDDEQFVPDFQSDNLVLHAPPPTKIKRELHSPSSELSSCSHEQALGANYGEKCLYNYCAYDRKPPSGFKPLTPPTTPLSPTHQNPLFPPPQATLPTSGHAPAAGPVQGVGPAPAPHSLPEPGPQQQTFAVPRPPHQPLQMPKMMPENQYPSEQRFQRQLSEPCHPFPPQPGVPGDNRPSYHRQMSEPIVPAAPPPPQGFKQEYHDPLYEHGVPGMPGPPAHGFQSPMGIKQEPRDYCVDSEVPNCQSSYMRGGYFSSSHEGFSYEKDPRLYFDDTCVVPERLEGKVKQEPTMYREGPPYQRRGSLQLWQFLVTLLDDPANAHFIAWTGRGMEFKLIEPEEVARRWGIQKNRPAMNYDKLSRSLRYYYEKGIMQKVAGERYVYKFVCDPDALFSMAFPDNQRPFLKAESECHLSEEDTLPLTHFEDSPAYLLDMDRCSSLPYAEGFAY
How it was run: as §1

HSF1 = HSF1 (Homo sapiens, UniProt Q00613 1-529); details: protein: recombinant; tags: N-terminal GST; chain copies: 3; dsDNA, one strand shown
Sequence of HSF1 (Q00613 whole entry): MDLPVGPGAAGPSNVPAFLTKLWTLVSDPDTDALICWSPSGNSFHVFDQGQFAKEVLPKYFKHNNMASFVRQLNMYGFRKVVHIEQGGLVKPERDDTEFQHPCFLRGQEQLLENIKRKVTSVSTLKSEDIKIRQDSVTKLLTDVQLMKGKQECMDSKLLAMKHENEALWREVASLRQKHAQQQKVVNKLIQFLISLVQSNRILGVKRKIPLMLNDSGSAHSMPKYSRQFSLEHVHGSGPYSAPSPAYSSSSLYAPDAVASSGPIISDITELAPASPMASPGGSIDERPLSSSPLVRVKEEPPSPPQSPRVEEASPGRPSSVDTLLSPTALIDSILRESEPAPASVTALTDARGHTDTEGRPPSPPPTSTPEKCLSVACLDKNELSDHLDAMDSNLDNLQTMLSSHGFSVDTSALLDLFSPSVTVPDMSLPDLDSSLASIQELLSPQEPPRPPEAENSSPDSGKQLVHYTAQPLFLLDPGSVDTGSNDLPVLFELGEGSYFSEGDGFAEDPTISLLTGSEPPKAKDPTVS
How it was run: as §1

SPIC = target: T2, SPIC (Homo sapiens, UniProt Q8N5J4 1-248); details: protein: recombinant; tags: N-terminal GST; dsDNA, one strand shown
T2 sequence: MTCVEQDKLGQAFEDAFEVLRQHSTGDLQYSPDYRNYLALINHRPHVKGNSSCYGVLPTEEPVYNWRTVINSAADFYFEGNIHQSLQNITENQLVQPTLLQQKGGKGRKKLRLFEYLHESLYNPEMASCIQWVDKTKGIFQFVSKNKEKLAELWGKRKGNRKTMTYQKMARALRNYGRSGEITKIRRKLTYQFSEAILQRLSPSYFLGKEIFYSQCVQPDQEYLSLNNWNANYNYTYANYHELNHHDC
How it was run: as §1

ELF4 = ELF4 (Homo sapiens, UniProt Q99607 1-663); details: protein: recombinant; tags: N-terminal GST; dsDNA, one strand shown
Sequence of ELF4 (Q99607 whole entry): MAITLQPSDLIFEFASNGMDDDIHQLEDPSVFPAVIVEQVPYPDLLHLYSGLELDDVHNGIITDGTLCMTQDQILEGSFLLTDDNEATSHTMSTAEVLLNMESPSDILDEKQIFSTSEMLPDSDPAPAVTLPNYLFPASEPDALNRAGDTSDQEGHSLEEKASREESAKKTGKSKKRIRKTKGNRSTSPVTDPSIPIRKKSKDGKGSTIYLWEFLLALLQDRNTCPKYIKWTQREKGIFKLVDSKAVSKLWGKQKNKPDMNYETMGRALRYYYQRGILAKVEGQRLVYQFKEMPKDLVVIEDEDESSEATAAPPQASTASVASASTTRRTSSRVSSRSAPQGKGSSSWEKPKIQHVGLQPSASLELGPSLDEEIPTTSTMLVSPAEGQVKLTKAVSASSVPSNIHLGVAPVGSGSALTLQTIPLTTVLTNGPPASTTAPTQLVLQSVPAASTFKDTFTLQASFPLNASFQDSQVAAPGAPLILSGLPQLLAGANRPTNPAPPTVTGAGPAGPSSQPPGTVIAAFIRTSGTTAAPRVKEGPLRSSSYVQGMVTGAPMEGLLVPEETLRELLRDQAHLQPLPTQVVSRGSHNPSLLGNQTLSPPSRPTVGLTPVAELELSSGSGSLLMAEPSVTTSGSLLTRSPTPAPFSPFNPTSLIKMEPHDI
How it was run: as §1

ELK4 = target: T3, ELK4 (Homo sapiens, UniProt P28324-2 1-405); details: protein: recombinant; tags: N-terminal GST; dsDNA, one strand shown
T3 sequence: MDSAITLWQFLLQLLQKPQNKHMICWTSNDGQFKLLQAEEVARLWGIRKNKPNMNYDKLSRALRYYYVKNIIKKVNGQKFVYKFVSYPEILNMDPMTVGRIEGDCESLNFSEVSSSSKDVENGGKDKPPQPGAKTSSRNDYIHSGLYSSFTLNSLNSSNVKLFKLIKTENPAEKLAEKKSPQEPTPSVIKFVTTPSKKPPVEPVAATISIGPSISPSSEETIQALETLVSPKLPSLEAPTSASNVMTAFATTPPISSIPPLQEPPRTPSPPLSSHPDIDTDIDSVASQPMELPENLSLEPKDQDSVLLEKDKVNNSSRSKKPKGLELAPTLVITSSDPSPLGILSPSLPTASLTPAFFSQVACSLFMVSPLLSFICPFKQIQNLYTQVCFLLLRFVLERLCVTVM
How it was run: as §1

ETV2 = target: T4, ETV2 (Homo sapiens, UniProt O00321 1-342); details: protein: recombinant; tags: N-terminal GST; dsDNA, one strand shown
T4 sequence: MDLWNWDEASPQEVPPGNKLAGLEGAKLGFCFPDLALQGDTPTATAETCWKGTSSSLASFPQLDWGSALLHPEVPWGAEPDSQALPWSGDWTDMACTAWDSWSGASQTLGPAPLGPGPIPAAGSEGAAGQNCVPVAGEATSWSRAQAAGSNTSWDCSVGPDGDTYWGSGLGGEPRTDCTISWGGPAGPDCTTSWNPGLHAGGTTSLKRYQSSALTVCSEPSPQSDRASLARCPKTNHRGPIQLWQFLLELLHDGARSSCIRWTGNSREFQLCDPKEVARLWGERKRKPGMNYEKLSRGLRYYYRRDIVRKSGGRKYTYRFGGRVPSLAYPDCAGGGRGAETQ
How it was run: as §1

ELF3 = target: T5, ELF3 (Homo sapiens, UniProt P78545 1-371); details: protein: recombinant; tags: N-terminal GST; dsDNA, one strand shown
T5 sequence: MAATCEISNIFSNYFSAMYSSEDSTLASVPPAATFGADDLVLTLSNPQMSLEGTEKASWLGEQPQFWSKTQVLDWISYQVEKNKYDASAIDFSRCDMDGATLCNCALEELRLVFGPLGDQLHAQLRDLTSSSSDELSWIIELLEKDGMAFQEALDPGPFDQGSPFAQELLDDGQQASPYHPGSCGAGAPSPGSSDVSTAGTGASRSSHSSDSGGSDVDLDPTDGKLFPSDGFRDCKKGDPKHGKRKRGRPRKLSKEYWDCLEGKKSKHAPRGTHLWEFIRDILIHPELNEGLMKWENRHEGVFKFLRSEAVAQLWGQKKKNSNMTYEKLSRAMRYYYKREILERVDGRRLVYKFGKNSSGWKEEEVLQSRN
How it was run: as §1

CRX = CRX (Homo sapiens, UniProt O43186 1-299); details: protein: recombinant; tags: N-terminal GST; dsDNA, one strand shown
Sequence of CRX (O43186 whole entry): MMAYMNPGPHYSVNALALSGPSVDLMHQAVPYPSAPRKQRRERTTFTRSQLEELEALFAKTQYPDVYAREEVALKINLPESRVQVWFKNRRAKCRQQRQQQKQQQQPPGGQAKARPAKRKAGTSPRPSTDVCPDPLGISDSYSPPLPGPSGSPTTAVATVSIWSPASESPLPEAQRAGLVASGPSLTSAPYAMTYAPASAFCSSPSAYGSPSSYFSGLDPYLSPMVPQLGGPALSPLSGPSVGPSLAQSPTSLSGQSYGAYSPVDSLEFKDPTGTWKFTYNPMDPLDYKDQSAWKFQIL
How it was run: as §1

ETV1 = ETV1 (Homo sapiens, UniProt P50549 1-477); details: protein: recombinant; tags: N-terminal GST; dsDNA, one strand shown
Sequence of ETV1 (P50549 whole entry): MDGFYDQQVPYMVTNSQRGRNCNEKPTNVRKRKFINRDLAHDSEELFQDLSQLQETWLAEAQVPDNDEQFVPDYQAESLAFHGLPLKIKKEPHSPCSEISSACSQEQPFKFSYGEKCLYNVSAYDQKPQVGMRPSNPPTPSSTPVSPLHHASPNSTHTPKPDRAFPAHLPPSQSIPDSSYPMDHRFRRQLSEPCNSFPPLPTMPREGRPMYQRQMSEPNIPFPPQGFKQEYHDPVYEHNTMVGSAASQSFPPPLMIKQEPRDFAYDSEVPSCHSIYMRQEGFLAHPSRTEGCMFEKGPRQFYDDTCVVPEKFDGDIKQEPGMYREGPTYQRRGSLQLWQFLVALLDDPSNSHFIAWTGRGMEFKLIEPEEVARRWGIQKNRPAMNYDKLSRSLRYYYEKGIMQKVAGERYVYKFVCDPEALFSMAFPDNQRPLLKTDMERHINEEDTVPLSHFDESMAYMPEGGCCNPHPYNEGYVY
How it was run: as §1

ERF = target: T6, ERF (Homo sapiens, UniProt P50548 1-548); details: protein: recombinant; tags: N-terminal GST; dsDNA, one strand shown
T6 sequence: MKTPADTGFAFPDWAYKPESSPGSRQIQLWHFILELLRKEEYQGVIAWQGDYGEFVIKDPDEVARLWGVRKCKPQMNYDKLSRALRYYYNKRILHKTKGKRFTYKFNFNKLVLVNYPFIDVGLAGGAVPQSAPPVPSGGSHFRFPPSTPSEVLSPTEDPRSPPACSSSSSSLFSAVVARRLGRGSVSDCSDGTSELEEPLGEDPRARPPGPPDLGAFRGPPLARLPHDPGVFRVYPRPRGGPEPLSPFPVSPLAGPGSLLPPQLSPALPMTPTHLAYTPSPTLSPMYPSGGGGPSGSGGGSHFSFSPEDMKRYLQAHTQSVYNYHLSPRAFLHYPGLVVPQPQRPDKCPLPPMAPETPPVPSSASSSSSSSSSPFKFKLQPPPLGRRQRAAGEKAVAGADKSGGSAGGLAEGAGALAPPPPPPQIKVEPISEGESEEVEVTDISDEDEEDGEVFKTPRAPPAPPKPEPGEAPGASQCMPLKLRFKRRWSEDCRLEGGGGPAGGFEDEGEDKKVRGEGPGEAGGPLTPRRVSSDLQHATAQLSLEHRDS
How it was run: as §1

ETV3L = target: T7, ETV3L (Homo sapiens, UniProt Q6ZN32 1-361); details: protein: recombinant; tags: N-terminal GST; dsDNA, one strand shown
T7 sequence: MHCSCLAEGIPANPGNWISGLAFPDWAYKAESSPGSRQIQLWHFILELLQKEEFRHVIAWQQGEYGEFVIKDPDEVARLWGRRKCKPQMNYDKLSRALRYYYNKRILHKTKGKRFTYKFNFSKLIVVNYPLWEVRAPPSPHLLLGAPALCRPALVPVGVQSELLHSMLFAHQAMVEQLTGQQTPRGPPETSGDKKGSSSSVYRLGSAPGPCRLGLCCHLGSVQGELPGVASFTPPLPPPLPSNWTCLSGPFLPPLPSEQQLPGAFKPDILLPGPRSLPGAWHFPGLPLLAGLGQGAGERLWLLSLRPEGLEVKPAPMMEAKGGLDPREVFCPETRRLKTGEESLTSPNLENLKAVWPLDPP
How it was run: as §1

ETS2 = target: T8, ETS2 (Homo sapiens, UniProt P15036 1-469); details: protein: recombinant; tags: N-terminal GST; dsDNA, one strand shown
T8 sequence: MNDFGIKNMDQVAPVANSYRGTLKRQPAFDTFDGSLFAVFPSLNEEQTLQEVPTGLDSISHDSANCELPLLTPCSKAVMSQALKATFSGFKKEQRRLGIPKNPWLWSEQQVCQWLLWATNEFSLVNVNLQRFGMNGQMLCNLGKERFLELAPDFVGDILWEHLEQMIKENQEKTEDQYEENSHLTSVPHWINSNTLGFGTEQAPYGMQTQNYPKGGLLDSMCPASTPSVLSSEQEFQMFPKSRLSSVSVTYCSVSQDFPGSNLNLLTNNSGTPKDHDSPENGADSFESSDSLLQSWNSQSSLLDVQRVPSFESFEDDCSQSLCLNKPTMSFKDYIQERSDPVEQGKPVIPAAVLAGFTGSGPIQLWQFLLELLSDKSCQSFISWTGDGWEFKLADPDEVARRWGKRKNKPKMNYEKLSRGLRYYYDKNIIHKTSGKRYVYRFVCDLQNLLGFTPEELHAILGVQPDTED
How it was run: as §1

SPDEF = target: T9, SPDEF (Homo sapiens, UniProt O95238 1-335); details: protein: recombinant; tags: N-terminal GST; dsDNA, one strand shown
T9 sequence: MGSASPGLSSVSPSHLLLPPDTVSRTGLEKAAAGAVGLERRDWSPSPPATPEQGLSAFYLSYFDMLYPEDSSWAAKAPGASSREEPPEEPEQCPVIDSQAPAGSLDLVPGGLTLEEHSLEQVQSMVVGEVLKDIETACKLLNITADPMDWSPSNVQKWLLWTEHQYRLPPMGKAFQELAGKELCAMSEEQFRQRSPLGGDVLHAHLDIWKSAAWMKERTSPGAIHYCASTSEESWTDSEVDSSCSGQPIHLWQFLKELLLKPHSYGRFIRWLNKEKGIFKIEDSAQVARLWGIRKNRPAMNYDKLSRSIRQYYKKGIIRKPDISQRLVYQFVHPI
How it was run: as §1

ETV7 = target: T10, ETV7 (Homo sapiens, UniProt Q9Y603 1-341); details: protein: recombinant; tags: N-terminal GST; dsDNA, one strand shown
T10 sequence: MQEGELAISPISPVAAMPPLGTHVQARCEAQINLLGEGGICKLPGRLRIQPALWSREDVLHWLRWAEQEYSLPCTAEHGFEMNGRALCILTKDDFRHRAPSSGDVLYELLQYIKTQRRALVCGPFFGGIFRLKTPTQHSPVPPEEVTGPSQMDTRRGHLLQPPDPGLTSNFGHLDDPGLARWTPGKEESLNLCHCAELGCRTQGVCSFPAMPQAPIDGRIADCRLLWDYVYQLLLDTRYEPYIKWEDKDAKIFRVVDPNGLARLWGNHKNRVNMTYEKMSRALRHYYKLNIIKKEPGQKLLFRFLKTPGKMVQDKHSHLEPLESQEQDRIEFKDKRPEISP
How it was run: as §1

ELF5 = target: T11, ELF5 (Homo sapiens, UniProt Q9UKW6-2 1-255); details: protein: recombinant; tags: N-terminal GST; dsDNA, one strand shown
T11 sequence: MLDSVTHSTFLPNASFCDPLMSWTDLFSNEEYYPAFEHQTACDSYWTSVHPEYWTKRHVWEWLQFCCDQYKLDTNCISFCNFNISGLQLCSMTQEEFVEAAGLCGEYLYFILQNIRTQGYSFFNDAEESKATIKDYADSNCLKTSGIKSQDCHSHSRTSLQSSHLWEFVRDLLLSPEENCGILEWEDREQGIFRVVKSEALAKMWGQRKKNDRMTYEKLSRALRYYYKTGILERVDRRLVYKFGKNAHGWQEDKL
How it was run: as §1

ETV3 = target: T12, ETV3 (Homo sapiens, UniProt P41162-2 1-143); details: protein: recombinant; tags: N-terminal GST; dsDNA, one strand shown
T12 sequence: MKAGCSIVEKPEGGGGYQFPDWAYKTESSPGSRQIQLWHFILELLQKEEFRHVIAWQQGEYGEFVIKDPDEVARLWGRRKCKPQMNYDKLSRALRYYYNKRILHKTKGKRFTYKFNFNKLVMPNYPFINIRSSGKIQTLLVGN
How it was run: as §1

ETV6 = ETV6 (Homo sapiens, UniProt P41212 1-452); details: protein: recombinant; tags: N-terminal GST; dsDNA, one strand shown
Sequence of ETV6 (P41212 whole entry): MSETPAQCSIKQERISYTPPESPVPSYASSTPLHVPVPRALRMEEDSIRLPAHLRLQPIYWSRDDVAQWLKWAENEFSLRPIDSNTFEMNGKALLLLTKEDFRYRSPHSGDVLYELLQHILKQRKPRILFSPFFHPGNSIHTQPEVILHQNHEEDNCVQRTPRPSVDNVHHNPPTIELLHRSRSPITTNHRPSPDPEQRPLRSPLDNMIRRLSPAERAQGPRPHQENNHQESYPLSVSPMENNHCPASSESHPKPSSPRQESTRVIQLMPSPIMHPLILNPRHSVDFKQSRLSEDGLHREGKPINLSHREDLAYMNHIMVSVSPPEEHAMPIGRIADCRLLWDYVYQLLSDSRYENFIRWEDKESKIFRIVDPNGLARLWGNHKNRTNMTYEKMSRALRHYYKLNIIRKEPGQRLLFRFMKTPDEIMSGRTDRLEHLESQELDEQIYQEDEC
How it was run: as §1

Q: What does the source list for CTGATG?
A: binding signal (FEV): 1.62 fold enrichment (6-mer frequency, TF over GST control); binding signal (ETV5): 1.65 fold enrichment (6-mer frequency, TF over GST control); binding signal (HSF1): 1.33 fold enrichment (6-mer frequency, TF over GST control); binding signal (SPIC): 1.79 fold enrichment (6-mer frequency, TF over GST control); binding signal (ELF4): 1.79 fold enrichment (6-mer frequency, TF over GST control); binding signal (ELK4): 1.83 fold enrichment (6-mer frequency, TF over GST control); binding signal (ETV2): 1.7 fold enrichment (6-mer frequency, TF over GST control); binding signal (ELF3): 1.65 fold enrichment (6-mer frequency, TF over GST control); binding signal (CRX): 1.46 fold enrichment (6-mer frequency, TF over GST control); binding signal (ETV1): 1.61 fold enrichment (6-mer frequency, TF over GST control); binding signal (ERF): 1.48 fold enrichment (6-mer frequency, TF over GST control); binding signal (ETV3L): 1.53 fold enrichment (6-mer frequency, TF over GST control); binding signal (ETS2): 1.68 fold enrichment (6-mer frequency, TF over GST control); binding signal (SPDEF): 1.5 fold enrichment (6-mer frequency, TF over GST control); binding signal (ETV7): 1.64 fold enrichment (6-mer frequency, TF over GST control); binding signal (ELF5): 1.64 fold enrichment (6-mer frequency, TF over GST control); binding signal (ETV3): 1.74 fold enrichment (6-mer frequency, TF over GST control); binding signal (ETV6): 1.72 fold enrichment (6-mer frequency, TF over GST control)
